{
  "source": "the supplement of paper PMC8975748",
  "note": "Counter-ions that a name gives are not always drawn.",
  "data": [
    {"test_system": "Saccharomyces cerevisiae BY4741 SeMeCo community", "assay": "z-score of subpopulation abundance vs DMSO median, subpopulation auxotrophic for HUM; higher = larger share of this subpopulation than in DMSO controls", "details": "10 µM; 24 h; SM minimal medium; subpopulation (auxotrophy): HUM", "protocol": "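Fluorescent four-plasmid SeMeCo (self-establishing metabolically cooperating S. cerevisiae BY4741 community; plasmids pH-mRuby2, pL-mWasabi, pU-eCFP, pM-TagRFP657) was grown 24 h in minimal SM medium with each Selleck FDA-approved drug at 10 µM in 384-well plates. Cells were fixed and imaged by high-content confocal microscopy. For each auxotrophic subpopulation (and the prototroph), a z-score gives the deviation from the DMSO vehicle-control population median.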", "values": [
      {"compound": "O=C1CCc2cc(OCCCCc3nnnn3C3CCCCC3)ccc2N1", "note": "[Cilostazol]", "z-score of subpopulation abundance": -0.31},
      {"compound": "C[n+]1ccccc1C=NO", "note": "[Pralidoxime Iodide]", "z-score of subpopulation abundance": 0.13},
      {"compound": "COc1ccc(NS(=O)(=O)c2ccc(N)cc2)nn1", "note": "[Sulfamethoxypyridazine]", "z-score of subpopulation abundance": -0.17},
      {"compound": "CCN(CC)CCNC(=O)c1cc(Cl)c(N)cc1OC", "note": "[Metoclopramide]", "z-score of subpopulation abundance": 0.35},
      {"compound": "C[C@@H](O)[C@H]1C(=O)N2C(C(=O)O)=C(S[C@@H]3CN[C@H](C(=O)N(C)C)C3)[C@H](C)[C@H]12", "note": "[Meropenem]", "z-score of subpopulation abundance": 0.12},
      {"compound": "O=C(O)CCC(=O)Nc1ccc(S(=O)(=O)Nc2nccs2)cc1", "note": "[Succinylsulfathiazole]", "z-score of subpopulation abundance": -0.33},
      {"compound": "Cc1ccccc1OCC(O)CO", "note": "(stereo not given) [Mephenesin]", "z-score of subpopulation abundance": -0.77},
      {"compound": "O=c1cc(-c2ccc(O)c(O)c2)oc2cc(O)cc(O)c12", "note": "[Luteolin]", "z-score of subpopulation abundance": -0.43},
      {"compound": "CC1(C)S[C@@H]2[C@H](NC(=O)Cc3ccccc3)C(=O)N2[C@H]1C(=O)O", "note": "[Penicillin G Sodium]", "z-score of subpopulation abundance": -0.66},
      {"compound": "O=C1[C@@H]2[C@H]3CC[C@H](C3)[C@@H]2C(=O)N1C[C@@H]1CCCC[C@H]1CN1CCN(c2nsc3ccccc23)CC1", "note": "[lurasidone]", "z-score of subpopulation abundance": -0.45},
      {"compound": "CCCCCOc1ccc(-c2ccc(-c3ccc(C(=O)N[C@H]4C[C@@H](O)[C@@H](O)NC(=O)[C@@H]5[C@@H](O)[C@@H](C)CN5C(=O)[C@H]([C@@H](C)O)NC(=O)[C@H]([C@H](O)[C@@H](O)c5ccc(O)cc5)NC(=O)[C@@H]5C[C@@H](O)CN5C(=O)[C@H]([C@@H](C)O)NC4=O)cc3)cc2)cc1", "z-score of subpopulation abundance": 25.3},
      {"compound": "Cc1c(Nc2ncccc2C(=O)O)cccc1C(F)(F)F", "note": "[Flunixin Meglumin]", "z-score of subpopulation abundance": 0.12},
      {"compound": "C[C@@H](O)[C@H]1C(=O)N2C(C(=O)O)=C(SCCNC=N)C[C@H]12", "note": "[Imipenem]", "z-score of subpopulation abundance": 0.59},
      {"compound": "C#C[C@]1(O)CC[C@H]2[C@@H]3CCC4=CCCC[C@@H]4[C@H]3C(=C)C[C@@]21CC", "note": "[Desogestrel]", "z-score of subpopulation abundance": -0.05},
      {"compound": "CC[C@H]1OC(=O)C[C@@H](O)[C@H](C)[C@@H](O[C@@H]2O[C@H](C)[C@@H](O)[C@H](N(C)C)[C@H]2O)[C@@H](CCN2C[C@H](C)C[C@H](C)C2)C[C@@H](C)C(=O)/C=C/C(C)=C/[C@@H]1CO[C@@H]1O[C@H](C)[C@@H](O)[C@@H](OC)[C@H]1OC", "note": "[Tilmicosin]", "z-score of subpopulation abundance": 0.75},
      {"compound": "CCC(C)C1OC2(CCC1C)CC1CC(CC=C(C)C(OC3CC(OC)C(OC4CC(OC)C(O)C(C)O4)C(C)O3)C(C)C=CC=C3COC4C(O)C(C)=CC(C(=O)O1)C34O)O2", "note": "(stereo not given) [Ivermectin]", "z-score of subpopulation abundance": 2.99},
      {"compound": "O=C1NC(=O)C(c2ccccc2)(c2ccccc2)N1", "note": "[Phenytoin]", "z-score of subpopulation abundance": 0.18},
      {"compound": "COC(=O)C1=C(C)NC(C)=C(C(=O)OC(C)(C)CN(C)CCC(c2ccccc2)c2ccccc2)C1c1cccc([N+](=O)[O-])c1", "note": "(stereo not given) [Lercanidipine]", "z-score of subpopulation abundance": 0.23},
      {"compound": "CO[C@@]1(NC(=O)C(C(=O)O)c2ccc(O)cc2)C(=O)N2C(C(=O)O)=C(CSc3nnnn3C)CO[C@@H]21", "note": "(stereo not given in full) [Latamoxef sodium]", "z-score of subpopulation abundance": -0.43},
      {"compound": "CC[C@H]1OC(=O)[C@H](C)[C@@H](O[C@H]2C[C@@](C)(OC)[C@@H](O)[C@H](C)O2)[C@H](C)[C@@H](O[C@@H]2O[C@H](C)C[C@H](N(C)C)[C@H]2O)[C@](C)(O)C[C@@H](C)C(=O)[C@H](C)[C@@H](O)[C@]1(C)O", "note": "[Erythromycin]", "z-score of subpopulation abundance": -0.16},
      {"compound": "CN1C2CCC1CC(OC(=O)C(O)c1ccccc1)C2", "note": "(stereo not given) [Homatropine Bromide]", "z-score of subpopulation abundance": 0},
      {"compound": "CC[C@@H]1/C=C(\\C)C[C@H](C)C[C@H](OC)[C@H]2O[C@@](O)(C(=O)C(=O)N3CCCC[C@H]3C(=O)O[C@H](/C(C)=C/[C@@H]3CC[C@@H](O)[C@H](OC)C3)[C@H](C)[C@@H](O)CC1=O)[C@H](C)C[C@@H]2OC", "note": "[Ascomycin (FK520)]", "z-score of subpopulation abundance": 2.57},
      {"compound": "CC[C@H](C)C(=O)O[C@H]1C[C@@H](C)C=C2C=C[C@H](C)[C@H](CC[C@@H]3C[C@@H](O)CC(=O)O3)[C@H]21", "note": "[Lovastatin]", "z-score of subpopulation abundance": 1.12},
      {"compound": "OCCN1CCN(CC/C=C2/c3ccccc3Sc3ccc(C(F)(F)F)cc32)CC1", "note": "[Flupenthixol dihydrochloride]", "z-score of subpopulation abundance": -0.33},
      {"compound": "C=C[C@]1(C)C[C@@H](OC(=O)CS[C@@H]2C[C@H]3CC[C@@H](C2)N3C)[C@]2(C)[C@H](C)CC[C@]3(CCC(=O)[C@H]32)[C@@H](C)[C@@H]1O", "note": "[Retapamulin]", "z-score of subpopulation abundance": 0.06},
      {"compound": "Clc1ccccc1C(c1ccccc1)(c1ccccc1)n1ccnc1", "note": "[Clotrimazole]", "z-score of subpopulation abundance": 7.76},
      {"compound": "CCOC(=O)C1=C(COCCN)NC(C)=C(C(=O)OC)[C@@H]1c1ccccc1Cl", "note": "[Levamlodipine]", "z-score of subpopulation abundance": -5.45},
      {"compound": "O=C(Nc1cc(Cl)cc(Cl)c1O)c1c(O)c(Cl)cc(Cl)c1Cl", "note": "[Oxyclozanide]", "z-score of subpopulation abundance": -0.71},
      {"compound": "Cc1noc(NS(=O)(=O)c2ccc(N)cc2)c1C", "note": "[Sulfisoxazole]", "z-score of subpopulation abundance": 1.21},
      {"compound": "CCn1cc(C(=O)O)c(=O)c2cc(F)c(N3CCNC(C)C3)c(F)c21", "note": "(stereo not given) [Lomefloxacin HCl]", "z-score of subpopulation abundance": 0.66},
      {"compound": "CCOC(=O)C1=C(COCCN)NC(C)=C(C(=O)OC)C1c1ccccc1Cl", "note": "(stereo not given) [Amlodipine]", "z-score of subpopulation abundance": -6.23},
      {"compound": "O=C1CN(/N=C/c2ccc([N+](=O)[O-])o2)C(=O)N1", "note": "[Nitrofurantoin]", "z-score of subpopulation abundance": -0.82},
      {"compound": "Cc1ccnc(NS(=O)(=O)c2ccc(N)cc2)n1", "note": "[Sulfamerazine]", "z-score of subpopulation abundance": 0.76},
      {"compound": "CC[C@H]1OC(=O)[C@H](C)[C@@H](O[C@H]2C[C@@](C)(OC)[C@@H](O)[C@H](C)O2)[C@H](C)[C@@H](O[C@@H]2O[C@H](C)C[C@H](N(C)C)[C@H]2O)[C@](C)(O)C[C@@H](C)/C(=N\\OCOCCOC)[C@H](C)[C@@H](O)[C@]1(C)O", "note": "[Roxithromycin]", "z-score of subpopulation abundance": 1.28},
      {"compound": "N[C@@H]1CCCCN(c2c(F)cc3c(=O)c(C(=O)O)cn(C4CC4)c3c2Cl)C1", "note": "[Besifloxacin HCl]", "z-score of subpopulation abundance": -0.3},
      {"compound": "C=C1c2cccc(O)c2C(O)=C2C(=O)[C@]3(O)C(O)=C(C(N)=O)C(=O)[C@@H](N(C)C)[C@@H]3[C@@H](O)[C@H]12", "note": "[Methacycline HCl]", "z-score of subpopulation abundance": -0.03},
      {"compound": "CC1(C)S[C@@H]2[C@H](NC(=O)C(C(=O)O)c3ccccc3)C(=O)N2[C@H]1C(=O)O", "note": "(stereo not given in full) [Carbenicillin disodium]", "z-score of subpopulation abundance": 0.12},
      {"compound": "CNCC[C@H](Oc1cccc2ccccc12)c1cccs1", "note": "[Duloxetine]", "z-score of subpopulation abundance": 0.24},
      {"compound": "CC[C@H]1OC(=O)[C@H](C)[C@@H](O[C@H]2C[C@@](C)(OC)[C@@H](O)[C@H](C)O2)[C@H](C)[C@@H](O[C@@H]2O[C@H](C)C[C@H](N(C)C)[C@H]2O)[C@](C)(O)C[C@@H](C)C(=O)[C@H](C)[C@H]2OC(=O)O[C@@]21C", "note": "[Erythromycin Cyclocarbonate]", "z-score of subpopulation abundance": 0.96},
      {"compound": "COc1ccc2cc([C@H](C)C(=O)O)ccc2c1", "note": "[Naproxen Sodium]", "z-score of subpopulation abundance": -2.32}
    ]}
  ]
}
